# Bioassay records from PubChem.
# Sampled rows, rich in hits. Any-hit rate of the full collection: about 1.2%.
# GSH fluor – compound fluorescence on glutathione beads, profiling panel, artefact control, biophysical, 488/530 nm, flow cytometry. AID 1776, 2009. fluorescence (KMESF) at 10 µM. actives 0.25% (n = 190,000). GSH beads flow cytometry, compound fluorescence 488/530 nm; active compounds read high; in the data active = fluorescence above about 89;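 note: glutathione beads carrying GST-tagged Bcl family fusion proteins plus one bare bead set; values are compound well signal with DMSO vehicle wells as background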
# RGS7-Gao – RGS7-Galphao binding modulators, primary screen, biochemical, multiplexed bead flow cytometry; Guanine nucleotide-binding protein G(o) subunit alpha (Homo sapiens), P09471; actives lie on both sides; binding response (% of control), % at 10 µM; actives 0.35% (n = 220,000); AID 1439, 2008; in the data active = binding response below about 49% or above about 150%; inconclusive = no clear call, values can overlap the other calls; inactive = in between;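 note: fluorescent Galphao held in activated GDP-AlF4 state binding bead-coupled RGS7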
# Target sequence (P09471 whole entry, looked up): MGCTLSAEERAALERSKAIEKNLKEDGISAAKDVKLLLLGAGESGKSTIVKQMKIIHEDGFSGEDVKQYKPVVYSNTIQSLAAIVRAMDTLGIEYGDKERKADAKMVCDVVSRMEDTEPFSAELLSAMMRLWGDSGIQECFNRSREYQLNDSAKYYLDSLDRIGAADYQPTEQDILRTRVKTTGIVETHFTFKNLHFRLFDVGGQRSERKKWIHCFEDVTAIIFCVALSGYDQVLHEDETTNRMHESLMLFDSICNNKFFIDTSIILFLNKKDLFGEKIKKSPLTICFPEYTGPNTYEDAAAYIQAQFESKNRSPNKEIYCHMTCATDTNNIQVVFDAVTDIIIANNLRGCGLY
# RGS8-Gao reg – RGS8-Galphao binding modulators, primary screen, biochemical, multiplexed bead flow cytometry | Guanine nucleotide-binding protein G(o) subunit alpha (Homo sapiens), P09471 | AID 1423, 2008 | actives lie on both sides | response (percent of control binding), % at 10 µM | actives 0.34% (n = 220,000); in the data active = response below about 60% or above about 140%; inactive = in between;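 note: Galphao activated as the GDP aluminium fluoride complex binding bead-coupled RGS8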
# RGS16-Gao HTS – modulators of RGS16 binding to Galphao, primary screen, biochemical, human proteins, multiplexed bead flow cytometry; Regulator of G-protein signaling 16 (Homo sapiens) + Guanine nucleotide-binding protein …; bead-based flow cytometry RGS16-Galphao binding, fluorescence; actives lie on both sides; binding response (% of control), % at 10 µM; actives 0.38% (n = 220,000); AID 1441, 2008;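 note: Galphao activated by GDP with aluminum fluoride before binding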
# Avidin fluor – green autofluorescence of compounds with avidin beads – biophysical, 488/530 nm, flow cytometry, artefact control, profiling panel; compound fluorescence 488/530 nm; active compounds read high; fluorescence (KMESF) at 10 µM; actives 0.38% (n = 220,000); AID 1775, 2009; in the data active = fluorescence above about 47
# RGS4-Gao reg – modulators of RGS4 binding to Galphao, primary screen, biochemical, multiplexed bead flow cytometry. Guanine nucleotide-binding protein G(o) subunit alpha (Homo sapiens), P09471. AID 1415, 2008. actives lie on both sides. binding response (% of control), % at 10 µM. actives 0.33% (n = 220,000); in the data active = binding response below about 49% or above about 150%; inactive = in between;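 note: fluorescent Galphao activated with aluminum fluoride binding bead-coupled RGS4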
# RGS4-Gao HTS – modulators of RGS–Galpha-o binding, primary screen, biochemical, multiplexed beads, flow cytometry, RGS4/7/8/16/19; shares compounds with RGS16-Gao HTS; multiplexed bead flow cytometry; RGS4–Galpha-o binding response, % at 10 µM; actives 99% (n = 1,600);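 note: fluorescently labeled Galpha-o bound to GDP with aluminium fluoride binding biotinylated RGS beads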
# Target sequence (P09471 whole entry, looked up): as above
# Target sequence (P49798 whole entry, looked up): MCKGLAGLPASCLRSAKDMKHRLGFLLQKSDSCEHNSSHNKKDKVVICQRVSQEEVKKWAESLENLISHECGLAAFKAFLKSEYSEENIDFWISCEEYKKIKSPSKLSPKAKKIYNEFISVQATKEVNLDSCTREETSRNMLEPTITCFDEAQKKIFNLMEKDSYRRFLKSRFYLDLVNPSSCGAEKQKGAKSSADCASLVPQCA
# Avidin counter – disruption of biotin probe capture by avidin, counter-screen for RGS protein interaction modulators, biochemical, flow cytometry, bead-based. shares compounds with RGS16-Gao HTS. 1,700 tested, under 10 active. streptavidin beads, fluorescein-biotin binding. AID 1783, 2009. inhibition, % at 10 µM;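 active = inhibition above 50%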;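 note: median green fluorescence of gated singlet beads compared with DMSO control wells; 0% = DMSO wells and 100% = complete loss of bead fluorescence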
# RGS8-Gao single – RGS8-Galphao binding modulators, confirmation, biochemical, multiplexed bead flow cytometry, single concentration; shares compounds with RGS16-Gao HTS; bead-based flow cytometry RGS8-Galphao binding, fluorescence; actives lie on both sides; binding response (% of control), % at 10 µM; actives 3% (n = 1,700); AID 1836, 2009; in the data active = binding response below about 72% or above about 130%; inactive = in between;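 note: Galphao activated as GDP AlF4 complex before binding bead RGS8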
# RGS7-Gao single – RGS7-Galphao binding modulators, confirmation, biochemical, multiplexed bead flow cytometry, single concentration. shares compounds with RGS16-Gao HTS. bead-based flow cytometry RGS7-Galphao binding; actives lie on both sides. response (percent of control binding), % at 10 µM. actives 7.8% (n = 1,700); in the data active = response below about 75% or above about 130%; inactive = in between;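 note: fluorescent Galphao activated with GDP and aluminum fluoride binding bead-coupled RGS7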
# RGS16-Gao single – modulators of RGS16-Galphao protein binding, confirmation, biochemical, single concentration, multiplexed bead flow cytometry; AID 1838, 2009; actives 4% (n = 1,700); shares compounds with RGS16-Gao HTS; response (% of control binding), % at 10 µM; bead-based flow cytometry; actives lie on both sides; in the data active = response below about 74% or above about 130%; inactive = in between;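 note: Galphao activated as the GDP aluminium fluoride complex binding bead-coupled RGS16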
# RGS4-Gao single – modulators of RGS4-Galphao protein binding, confirmation, biochemical, single concentration, multiplexed bead flow cytometry; shares compounds with RGS16-Gao HTS; binding response (% of control), % at 10 µM; actives lie on both sides; AID 1840, 2009; actives 4% (n = 1,700); in the data active = binding response below about 74% or above about 130%; inactive = in between
# RGS19-Gao single – regulators of RGS19-Galphao binding, confirmation, biochemical, single point, multiplexed bead flow cytometry; shares compounds with RGS16-Gao HTS; bead-based flow cytometry RGS19-Galphao binding; actives lie on both sides; response (percent of control binding), % at 10 µM; actives 5% (n = 1,700); AID 1841, 2009; in the data active = response below about 50% or above about 160%; inactive = in between;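 note: 100% = no compound control and 0% = blank background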
# * hit, by the source's call; i = inactive; ? = inconclusive; . = no result given; [ ] = another dose, or the depositor's remark. Unless noted, the rule behind the calls is not given here.
SMILES,GSH fluor,RGS7-Gao,RGS8-Gao reg,RGS16-Gao HTS,Avidin fluor,RGS4-Gao reg,RGS4-Gao HTS,Avidin counter,RGS8-Gao single,RGS7-Gao single,RGS16-Gao single,RGS4-Gao single,RGS19-Gao single
O=C(CN1C(=O)COc2ccccc21)N(Cc1ccc2c(c1)OCO2)CC1CCCO1 (stereo unspecified),25,98.2,103.6,105.0,5,105.9,.,.,.,.,.,.,.
Cn1ncc(Br)c1C(=O)NC12CC3CC(CC(C3)C1)C2,6,100.5,101.7,103.8,2,101.1,.,.,.,.,.,.,.
CC(C)OC(=O)C1C(=O)CC(C)(O)C(C(=O)OC(C)C)C1c1ccccc1 (stereo unspecified),15,1.8*,5.7*,-3.2*,-1,2.3*,.,-2.0,101.4,101.0,101.5,101.3,103.2
O=C1/C(=C/c2cccnc2)SC(=S)N1c1ccc(F)cc1,3,108.2,116.2,177.5*[activator],15,108.8,108.8*,-1.2,101.7,103.4,101.1,101.8,97.7
O=C(c1cnccn1)N(Cc1ccco1)C1(C(=O)NC2CCCCC2)CCCCC1,8,88.9,80.2,-53.5*,8,79.5,79.5*,2.2,102.0,106.2,101.8,105.0,105.7
CCN(CC)CCN1C(=O)c2ccccc2NC1c1ccccc1F (stereo unspecified),23,89.9,75.3,22.7*,3,87.9,87.9*,.,.,.,.,.,.
Cc1onc(-c2ccccc2)c1CNS(=O)(=O)c1cccc(Cl)c1,.,?,126.8,140.6,6,152.5*[activator],.,-0.7,100.0,104.0,100.6,102.5,94.2
Cc1cc(N2CCN(c3ccccc3)CC2)n2nnnc2n1,13,104.9,102.4,110.9,41,110.9,.,.,.,.,.,.,.
CC(=O)N(C)C(c1ccc(N(C)C)cc1)c1nnnn1-c1c(C)cccc1C (stereo unspecified),9,102.3,103.8,105.3,4,103.0,.,.,.,.,.,.,.
O=C(Cc1csc(N2CCOCC2)n1)N/N=C/c1ccc(O)c(O)c1O,12,?,57.2*,49.0,5,66.2,66.2*,i,72.0*,68.4*,69.8*,79.1,36.8*
COc1cc(-c2cc(C(=O)O)c3cc4c(cc3n2)OCCO4)cc(OC)c1OC,30,.,.,.,.,.,.,2.0,99.9,101.0,99.2,101.3,104.8
CN(C(=S)Nc1ccc(Oc2ccccc2)cc1)C1CCCCC1,6,84.6,72.2,14.3*,6,87.3,87.3*,-0.5,99.6,98.3,100.4,100.6,99.1
C=CCNCCCOc1ccc(C)cc1Br,11,95.1,89.6,24.1*,7,89.8,89.8*,-0.6,105.0,102.0,108.7,102.2,141.6
COc1ccc(N2CCN(C(=O)c3ccc(COc4ccc5c(C)cc(=O)oc5c4)cc3)CC2)cc1,24,157.5*[activator],99.2,99.6,84*,180.3*[activator],.,-0.8,102.3,97.7,102.2,100.5,94.8
Cn1c(-n2c(CCCN3C(=O)c4ccccc4C3=O)nc3ccccc3c2=O)nc2ccccc21,255*,116.0,117.8,725.0,42,180.5*[activator],.,-1.3,102.5,106.7,103.4,103.4,104.7
COc1ccc(C2SCC(=O)N2c2c(C)n(C)n(-c3ccccc3)c2=O)cc1 (stereo unspecified),6,106,102,109,17,101,.,.,.,.,.,.,.
COc1ccc(C2(CNC(=O)/C=C\c3ccco3)CCCC2)cc1OC,21,93.0,89.5,89.3,14,91.9,.,.,.,.,.,.,.
CCCC(=O)Nc1cccc(NC(=O)c2cccc([N+](=O)[O-])c2C)c1,10,108.6,121.0,205.3*[activator],16,110.4,110.4*,-0.7,96.3,94.9,92.7,94.0,84.7
CCCCOc1ccc(S(=O)(=O)Nc2cc(OC)ccc2OC)cc1,48,.,.,.,.,.,.,-0.7,99.5,101.8,95.8,98.4,106.6
CCOc1ccccc1N=C1SC(CC(=O)Nc2ccc(OC)cc2OC)C(=O)N1CCC1=CCCCC1 (stereo unspecified),9,100.0,95.0,66.6,2,99.3,.,.,.,.,.,.,.
COc1ccc2cc(CCNC(=O)C3CCCC3)c(=O)[nH]c2c1,25,108.8,146.6*[activator],227.7,4,110.8,110.8*,0.4,104.6,101.1,106.6,104.0,110.3
CC(=O)N1CCN(c2ccc([N+](=O)[O-])c(-n3nc(C)cc3C)c2)CC1,8,84.0,59.8*,9.6,1,78.8,78.8*,-1.7,92.1,86.2,89.8,92.0,86.4
CCOC(=O)C(CSCc1ccccc1)NC(=O)OC(C)(C)C (stereo unspecified),57,97.8,97.6,-919.8*,2,92.8,92.8*,.,.,.,.,.,.
O=S(=O)(NCC1CCCO1)c1ccc(Cl)nc1 (stereo unspecified),.,.,.,.,.,.,.,-1.5,109.2,109.4,108.0,109.3,105.5
CCCc1nc(SCC(=O)c2ccc(F)cc2)c2ccccc2n1,21,103.3,102.5,103.9,8,104.5,.,.,.,.,.,.,.
